From PubChem BioAssay (EPA / NIEHS) come the findings set out here.

The nature of assay [1]: BSK_3C_TissueFactor: BioMAP Diversity Plus: 3C Assay for Tissue Factor Biomarker Activity (AID 2282997). The settings on record: BioMAP 3C HUVEC, tissue factor biomarker readout; actives raise or lower the signal. In a few lines:
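Dosing of human umbilical vein endothelial cells preceded a 24 h incubation. Tissue Factor was then read by ELISA, with increases and decreases both scored relative to DMSO controls.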

The nature of assay [2]: BSK_3C_VCAM1: BioMAP Diversity Plus: 3C Assay for Vascular cell adhesion molecule 1 (VCAM1) Biomarker Activity (AID 2282999). To be noted: BioMAP 3C HUVEC, VCAM1 ELISA, cytokine-stimulated; actives raise or lower the signal. In a few lines: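 Human umbilical vein endothelial cells were dosed with compound for 24 h, after which cell-surface VCAM-1 was quantified by ELISA. Bidirectional curve fitting used DMSO as negative control and activity baseline.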
For orientation: In an ELISA, binding on a coated surface is turned into a signal by an enzyme label.

Read-out in assay [3]: Monokine induced gamma interferon (MIG), CXCL9 (gene 4283)
The experiment in a line: BSK_3C_MIG: BioMAP Diversity Plus: 3C Assay for Monokine induced gamma interferon (MIG) Biomarker Activity (AID 2283021).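 For AC50: MIG protein level measured by immunoassay in the treated endothelial cultures.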 To be noted: primary human endothelial cells (HUVEC); actives raise or lower the signal. In a few lines:
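Primary human umbilical vein endothelial cells in the 3C system were exposed to chemical for 24 h, after which MIG was quantified by ELISA. Activity was fitted bidirectionally against DMSO as negative control and baseline.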

Read-out in assay [4]: Monokine induced gamma interferon (MIG), CXCL9 (gene 4283)
The experiment in a line: BSK_BE3C_MIG: BioMAP Diversity Plus: BE3C Assay for Monokine induced gamma interferon (MIG) Biomarker Activity (AID 2283035).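 For outcome: MIG protein measured by ELISA in BE3C cultures after 24 h of dosing.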 The settings on record: primary human bronchial epithelial cells; actives raise or lower the signal. Put shortly:
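ELISA read-out of MIG in human lung bronchial epithelial primary cultures, 24 h post-dosing. Bidirectional curve fit vs DMSO baseline.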

Read-out in assay [5]: Transforming growth factor beta 1 (TGFb1), TGFB1 (gene 7040)
Kind of assay: BSK_BE3C_TGFb1: BioMAP Diversity Plus: BE3C Assay for Transforming growth factor beta 1 (TGFb1) Biomarker Activity (AID 2283036). The settings on record: primary human bronchial epithelial cells; actives raise or lower the signal. In a few lines: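 Human primary bronchial epithelial cells (BE3C system) were dosed with chemical and TGF-b1 levels measured by ELISA at 24 h. Activity was fitted bidirectionally relative to DMSO negative control as baseline.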

Read-out in assay [6]: Plasminogen activator inhibitor-1 (PAI1), SERPINE1 (gene 5054)
The experiment in a line: BSK_BE3C_PAI1: BioMAP Diversity Plus: BE3C Assay for Plasminogen activator inhibitor-1 (PAI1) Biomarker Activity (AID 2283037). The settings on record: primary human bronchial epithelial cells; actives raise or lower the signal. In a few lines:
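Human primary bronchial epithelial cells were exposed to chemical for 24 h, then PAI-1 was quantified by ELISA. Activity was fitted bidirectionally relative to the DMSO negative control baseline.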

Read-out in assay [7]: urokinase plasminogen activator (uPA), PLAU (gene 5328)
Kind of assay: BSK_BE3C_uPA: BioMAP Diversity Plus: BE3C Assay for urokinase plasminogen activator (uPA) Biomarker Activity (AID 2283038).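 For outcome: uPA protein level quantified by ELISA in cell cultures; uPA read one day after compound addition.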 The settings on record: primary human bronchial epithelial cells; actives raise or lower the signal. In a few lines: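 ELISA for uPA on human primary bronchial epithelial cultures 24 h post-treatment, gain or loss against DMSO. Parallel SRB staining (0.1% after 10% TCA fixation, 560 nm) assessed overt cytotoxicity.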

Read-out in assay [8]: Tissue plasminogen activator (tPA), PLAT (gene 5327)
The experiment in a line: BSK_BE3C_tPA: BioMAP Diversity Plus: BE3C Assay for Tissue plasminogen activator (tPA) Biomarker Activity (AID 2283041).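 For outcome: tPA level quantified by ELISA one day after compound addition.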 To be noted: primary human bronchial epithelial cells; actives raise or lower the signal. Put shortly: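 Human primary bronchial epithelial cells were dosed with chemical and tPA biomarker levels measured by ELISA 24 hours later. Activity was fitted bidirectionally against DMSO as negative control and baseline.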

Read-out in assay [9]: serum amyloid A (SAA), SAA1 (gene 6288)
Kind of assay: BSK_CASM3C_SAA: BioMAP Diversity Plus: CASM3C Assay for serum amyloid A (SAA) Biomarker Activity (AID 2283049).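 Note: SAA protein level quantified by ELISA.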 The settings on record: primary human coronary artery smooth muscle cells; actives raise or lower the signal.

Read-out in assay [10]: Vascular cell adhesion molecule 1 (VCAM1), VCAM1 (gene 7412)
The experiment in a line: BSK_CASM3C_VCAM1: BioMAP Diversity Plus: CASM3C Assay for Vascular cell adhesion molecule 1 (VCAM1) Biomarker Activity (AID 2283055).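 Note: VCAM-1 protein level quantified by ELISA on the cells.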 The settings on record: primary human coronary artery smooth muscle cells; actives raise or lower the signal.

Read-out in assay [11]: Collagen III, COL3A1 (gene 1281)
Kind of assay: BSK_hDFCGF_CollagenIII: BioMAP Diversity Plus: hDFCGF Assay for Collagen III Biomarker Activity (AID 2283056). The settings on record: primary human foreskin fibroblasts; actives raise or lower the signal. In a few lines: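 ELISA readout of Collagen III in human dermal (foreskin) fibroblasts, taken 24 h post-treatment. Gain or loss relative to DMSO vehicle fitted in both directions.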

Read-out in assay [12]: Macrophage colony-stimulating factor (MCSF), CSF1 (gene 1435)
Kind of assay: BSK_hDFCGF_MCSF: BioMAP Diversity Plus: hDFCGF Assay for Macrophage colony-stimulating factor (MCSF) Biomarker Activity (AID 2283060). To be noted: primary human foreskin fibroblasts; actives raise or lower the signal. In a few lines: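 M-CSF levels read by ELISA at 24 h post-dosing in human skin fibroblasts. Parallel cultures stained with SRB assessed cytotoxicity at the same time point; response fitted in both directions against the DMSO baseline.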

Read-out in assay [13]: Interleukin-1 alpha (IL1a), IL1A (gene 3552)
Kind of assay: BSK_KF3CT_IL1a: BioMAP Diversity Plus: KF3CT Assay for Interleukin-1 alpha (IL1a) Biomarker Activity (AID 2283070). To be noted: primary human keratinocytes with fibroblasts; actives raise or lower the signal. Put shortly:
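Human keratinocyte plus foreskin fibroblast primary co-culture, sampled 24 h after chemical dosing. IL-1a measured by ELISA; responses fitted bidirectionally against DMSO baseline (negative control), so gain or loss of signal both count.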

Read-out in assay [14]: TIMP metallopeptidase inhibitor 2 (TIMP2), TIMP2 (gene 7077)
Kind of assay: BSK_KF3CT_TIMP2: BioMAP Diversity Plus: KF3CT Assay for TIMP metallopeptidase inhibitor 2 (TIMP2) Biomarker Activity (AID 2283071). To be noted: primary human keratinocytes with fibroblasts; actives raise or lower the signal. In a few lines:
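Human primary keratinocyte/foreskin fibroblast co-culture dosed with chemical and sampled at 24 h. TIMP-2 levels quantified by ELISA; bidirectional fitting against DMSO negative control as baseline.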

Read-out in assay [15]: Matrix Metallopeptidase 9 (MMP9), MMP9 (gene 4318)
The experiment in a line: BSK_KF3CT_MMP9: BioMAP Diversity Plus: KF3CT Assay for Matrix Metallopeptidase 9 (MMP9) Biomarker Activity (AID 2283074).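 For AC50: MMP9 protein level quantified by ELISA in the co-culture.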 The settings on record: primary human keratinocytes with fibroblasts; actives raise or lower the signal. Put shortly: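 Keratinocyte plus foreskin fibroblast human primary skin co-culture was dosed with chemical and MMP-9 was quantified by ELISA 24 h later. Bidirectional curve fitting used DMSO as negative control and activity baseline.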

Read-out in assay [16]: Tumor necrosis factor (Homo sapiens) (UniProt P01375)
Kind of assay: BSK_LPS_TNFa: BioMAP Diversity Plus: LPS Assay for Tumour Necrosis Factor alpha (TNFa) Biomarker Activity (AID 2283085).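 For AC50: TNFa protein level quantified by ELISA in the co-culture.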 The settings on record: primary human HUVEC with PBMC; actives raise or lower the signal. Put shortly: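 Human umbilical vein endothelial cells co-cultured with PBMC were exposed to test chemical and TNFa measured by ELISA 24 h after dosing. Bidirectional curve fitting was done relative to DMSO as negative control and baseline.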

Read-out in assay [17]: CD38, CD38 (gene 952)
Kind of assay: BSK_SAg_CD38: BioMAP Diversity Plus: SAg Assay for CD38 Biomarker Activity (AID 2283087). The settings on record: primary human HUVEC with PBMC; actives raise or lower the signal. In a few lines: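 Fluorescence ELISA of cell-surface CD38 served as the read-out, with either increase or decrease fitted against DMSO controls. Cells were a human umbilical vein endothelium plus PBMC co-culture under SEB/TSST-1 stimulation, measured 24 h after dosing.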

Read-out in assay [18]: CD69, CD69 (gene 969)
The experiment in a line: BSK_SAg_CD69: BioMAP Diversity Plus: SAg Assay for CD69 Biomarker Activity (AID 2283089).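 For AC50: cell surface CD69 protein quantified by ELISA with fluorescence detection.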 To be noted: primary human HUVEC with PBMC; actives raise or lower the signal. In a few lines:
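Values derive from bidirectional fitting relative to DMSO vehicle. Cells: umbilical vein endothelium plus peripheral blood mononuclear cells, treated 24 h before fluorescent ELISA for CD69.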

Read-out in assay [19]: E-selectin (Homo sapiens) (UniProt P16581)
The experiment in a line: BSK_SAg_Eselectin: BioMAP Diversity Plus: SAg Assay for Eselectin Biomarker Activity (AID 2283091). The settings on record: primary human HUVEC with PBMC; actives raise or lower the signal. Put shortly:
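Cell-surface E-selectin is read by ELISA at 24 h in the SAg co-culture of HUVEC and PBMC. Curves are fitted in both directions relative to DMSO. Parallel SRB total-protein staining tracks overt toxicity.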

The nature of assay [20]: BSK_SAg_PBMCCytotoxicity: PBMC Cytotoxicity Assessment in the BioMAP Diversity Plus: SAg Assay (AID 2283093).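 For AC50: PBMC superantigen activated with SEB plus TSST-1 one hour after compound addition.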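 Note: PBMC viability measured as Alamar Blue reduction fluorescence at 546/580 nm; fitted both ways against DMSO so a hit may be loss or gain of signal.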 The settings on record: primary human HUVEC with PBMC. Put shortly:
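Human umbilical vein endothelial cells co-cultured with PBMC; PBMC (75,000/well) pre-treated with compound 1 h, then activated with SEB and TSST-1 (20 ng/mL final each) for 90 h. Alamar Blue added 6 h, fluorescence 546/580 nm; bidirectional fit versus DMSO.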

Molecules are shown by their SMILES. Where “and” joins values, the source holds several entries; their conditions need not be identical. Identical values can stand only once. The source holds several records for some structures; these can differ, active in one and inactive in another. Calls of active or inactive are those of the source. Rule for the calls: active = hit-call score of the fitted dose curve at least 0.9, where 1 is the maximum; inactive = score below 0.9.

E-selectin (Homo sapiens), sequence (P16581 whole entry, looked up): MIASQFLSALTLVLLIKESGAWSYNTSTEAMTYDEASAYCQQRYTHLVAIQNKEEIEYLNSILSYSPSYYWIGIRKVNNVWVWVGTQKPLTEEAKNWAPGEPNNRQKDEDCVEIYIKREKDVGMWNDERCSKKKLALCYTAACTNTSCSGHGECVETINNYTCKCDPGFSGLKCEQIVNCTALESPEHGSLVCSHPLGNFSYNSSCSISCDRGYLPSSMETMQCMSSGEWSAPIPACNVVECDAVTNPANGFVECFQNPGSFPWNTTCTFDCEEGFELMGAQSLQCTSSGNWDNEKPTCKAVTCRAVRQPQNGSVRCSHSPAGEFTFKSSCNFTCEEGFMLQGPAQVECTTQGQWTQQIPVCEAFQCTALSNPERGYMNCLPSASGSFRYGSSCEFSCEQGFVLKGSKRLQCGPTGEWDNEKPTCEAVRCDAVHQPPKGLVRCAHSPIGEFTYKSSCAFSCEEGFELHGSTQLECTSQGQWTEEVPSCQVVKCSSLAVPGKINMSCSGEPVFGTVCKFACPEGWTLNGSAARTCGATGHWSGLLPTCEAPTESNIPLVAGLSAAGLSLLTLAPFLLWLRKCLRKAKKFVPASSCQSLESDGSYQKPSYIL
Tumor necrosis factor (Homo sapiens), sequence (P01375 whole entry, looked up): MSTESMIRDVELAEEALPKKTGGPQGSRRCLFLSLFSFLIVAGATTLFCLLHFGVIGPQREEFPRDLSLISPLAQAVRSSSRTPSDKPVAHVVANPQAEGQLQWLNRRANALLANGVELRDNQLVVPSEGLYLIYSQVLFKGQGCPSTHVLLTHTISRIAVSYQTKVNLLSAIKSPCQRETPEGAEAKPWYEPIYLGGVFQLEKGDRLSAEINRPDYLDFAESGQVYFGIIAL

Turning to `CNC(=O)Oc1cc(C)c(SC)c(C)c1`, the outcome in assay [1], in assay [3], in [4], in [5], in assay [6] and in assay [7] was inactive. For the same molecule, the result in [8], in assay [9], in assay [11], in [12], in [13] and in [14] was inactive. Moreover, the outcome in assay [15], in assay [16], in [17], in [18], in assay [19] and in assay [20] was inactive. The AC50 in assay [2] and in [10] was 20 µM (active) each time.

Regarding `CC1(C)[C@H](C(=O)O[C@H](C#N)c2cccc(Oc3ccccc3)c2)[C@@H]1C=C(Br)Br`, the result in assay [1], in assay [2], in assay [3], in assay [4], in [5] and in assay [6] was inactive. The outcome in assay [7], in assay [8], in assay [9], in [10], in assay [12] and in assay [13] was inactive. For the same molecule, the result in [14], in assay [15], in assay [16], in assay [17], in [18] and in assay [19] was inactive. For the same molecule, the result in [20] was inactive. Besides, the AC50 in assay [5] was 1.2 µM (active); in [10], 3.97 µM (active); in assay [11], 7.51 µM (active) and 4.58 µM (active); in [14] it was 0.298 µM (active); in assay [17], 2.42 µM (active); in assay [18] it was 2.07 µM (active). Besides, the AC50 in assay [19] was 1.52 µM (active).

On to `CCC(C)c1cc([N+](=O)[O-])cc([N+](=O)[O-])c1OC(=O)C=C(C)C` (stereo unspecified), for which the AC50 in [1] is 9.89 µM (active); in assay [2], 20 µM (active); in [3], 35.3 µM (active); in [4] it was 35.1 µM (active); in assay [5], 3.97 µM (active); in assay [6], 11 µM (active). Moreover, the AC50 in assay [7] is 31.9 µM (active); in assay [8], 6.13 µM (active); in assay [9], 20 µM (active); in assay [10] it was 20.5 µM (active); in [11], 5.31 µM (active); in [12], 6.13 µM (active). For the same molecule, the half-maximal activity concentration (AC50) is 22.8 µM (active) in assay [13]; 21.1 µM (active) in [14]; 14.8 µM (active) in [15]; 34.5 µM (active) in [16]; 10.3 µM (active) in assay [17]; 8.09 µM (active) in assay [18]. In addition, the AC50 is 8.28 µM (active) in assay [19] and 28.2 µM (active) in [20].

As usually defined, the AC50 is the midpoint of the concentration-response curve, whichever way the signal moves.
